NCOA1 inh = inhibits human SRC1 coactivator; Q15788; HEK293 GAL4-SRC1 luciferase reporter, luminescence; inhibition, % at 3.6 µM; hit rate 0.12% among 360,000;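 active means inhibition above the campaign mean plus 3 SD, with each screening campaign given its own cutoff, cut at about 60% in these data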;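 further: 0% = DMSO treated cells and 100% = gossypol at 36 µM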
NR2F2 inh = NR2F2 (human) inhibition, primary screen; HEK293T NGFI-A luciferase reporter, luminescence; inhibition, % at 8.6 µM; hit rate 0.7% among 370,000; AID 686940;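 active means inhibition above a per-plate cutoff, mean inhibition of test wells between control levels plus 3 SD, cut at about 38% in these data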;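 further: cells cotransfected with COUP-TFII expression vector driving the NGFI-A reporter; 0% = median of COUP-TF2 test wells and 100% = reporter-only cells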
LRH-1 inv ag = suppresses constitutive activity of human LRH-1; O00482; HEK293T StAR-luciferase reporter, LRH-1 transfected, 24 h; inhibition, % at 3.6 µM; hit rate 0.13% among 360,000; AID 602396;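 active means inhibition above the mean inhibition of all tested compounds plus 3 SD, cut at about 73% in these data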;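 further: 0% = DMSO wells and 100% = reporter-only cells lacking LRH-1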
SRC3 inh = human NCOA3 inhibition | inhibition, % at 3.6 µM | Q9Y6Q9 | HEK293 GAL4-SRC3 luciferase reporter, luminescence | hit rate 0.17% among 360,000 | AID 588352;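 active means inhibition above a per-campaign cutoff, the mean of all compounds plus 3 SD, cut at about 60% in these data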;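 further: 0% = DMSO-treated cells and 100% = gossypol-treated cells at 36 µM; higher means less SRC3-driven luciferase light from the GAL4 reporter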
SRC2 inh = human SRC2 (NCOA2) inhibition; Q15596; HEK293 GAL4-SRC2 luciferase reporter, luminescence; inhibition, % at 9 µM; hit rate 0.17% among 370,000; AID 651957;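 active means inhibition above the mean inhibition of all tested compounds plus 3 SD, set per campaign, cut at about 52% in these data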;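 further: 0% = DMSO treated cells and 100% = cells given Gossypol at 36 µM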
Gli-Sufu antag = blocks Gli-Sufu signaling in a luciferase reporter; Sufu-KO-LIGHT fibroblasts, Gli luciferase reporter luminescence; hit rate 0.74% among 340,000; inhibition, % at 5 µM;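 active means inhibition above about 55%, limit read from the data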;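 further: 0% = DMSO-treated cells and 100% = wells with medium but no cells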
* marks the source's active call; other numbers are inactive results. This is a sample that favours compounds with a hit; in the whole collection about 1.3% have one here.

Screening Cn1cc(C(=O)N/N=C/c2c(O)ccc3ccccc23)ccc1=O returned NCOA1 inh 32, NR2F2 inh 11, LRH-1 inv ag 25, SRC3 inh 62*, SRC2 inh 40 and Gli-Sufu antag 43.
For C=CCn1c(SCC(=O)Nc2ccccc2-c2ccccc2)nnc1-c1ccccc1 the results were NR2F2 inh 22 and SRC2 inh -4.
For CC[C@@H](C(=O)[C@@H](C)[C@@H](O)[C@H](C)[C@@H]1O[C@@H]([C@@H](CC)C(=O)O)CC[C@@H]1C)[C@H]1O[C@]2(C=C[C@@H](O)[C@]3(CC[C@@](C)([C@H]4CC[C@](O)(CC)[C@H](C)O4)O3)O2)[C@H](C)C[C@@H]1C the results were NCOA1 inh -39, NR2F2 inh 45*, LRH-1 inv ag 86*, SRC3 inh 62*, SRC2 inh 2 and Gli-Sufu antag 90*.
Screening COc1ccccc1N1CCN(C(=O)C2CCN(S(=O)(=O)c3ccc4c(c3)CC(C)N4C(=O)C3CC3)CC2)CC1 (stereo not drawn) returned NCOA1 inh 25, NR2F2 inh 31, LRH-1 inv ag 12, SRC3 inh -4, SRC2 inh -13 and Gli-Sufu antag 11.
For COc1ccc(C(=O)NCCNc2nc3cc(C)cc(C)c3cc2C#N)c(OC)c1 the results were NR2F2 inh 10, LRH-1 inv ag 30 and SRC2 inh 77*.
For O=C1C=CC(=O)C(CNc2ccc(C(=O)OCc3ccccc3)cc2)=C1 the results were NCOA1 inh -75, NR2F2 inh 12, LRH-1 inv ag -42, SRC3 inh -15, SRC2 inh 67* and Gli-Sufu antag 7.
`NCCN1CCN(S(=O)(=O)c2ccc3c(c2)CCN3C(=O)C2CCC2)CC1` gave NR2F2 inh -25 and SRC2 inh -3.
O/N=C/c1cccc[n+]1CCCCCC[n+]1ccccc1/C=N/O was read as NCOA1 inh -14, NR2F2 inh -13, LRH-1 inv ag 6, SRC3 inh -12, SRC2 inh 3 and Gli-Sufu antag -14.
Screening Cc1cc(=O)[nH]c(NN=Cc2cc(Br)ccc2O)n1 returned NCOA1 inh 25, NR2F2 inh 16, LRH-1 inv ag 4, SRC3 inh 51, SRC2 inh 33 and Gli-Sufu antag 76*.
O=C(/C=C/c1ccc(Cl)cc1)NC(=S)Nc1ccc(NC(=O)c2ccco2)cc1 was read as NCOA1 inh 68*, NR2F2 inh 13, LRH-1 inv ag 1, SRC3 inh 52, SRC2 inh -45 and Gli-Sufu antag 5.
Screening CCNC(=O)N(C)[C@H]1C[C@H]2c3[nH]c4c(-c5cccc(C)c5)cccc4c3CCN2C[C@H]1[C@H](C)O returned NR2F2 inh 12 and SRC2 inh -5.
O=C(Nc1ccccc1C(=O)Nc1nnc(C(F)(F)F)s1)c1ccccc1 was read as NCOA1 inh -8, NR2F2 inh 4, LRH-1 inv ag -2, SRC3 inh 17, SRC2 inh 19 and Gli-Sufu antag 76*.
Screening c1ccc(-c2noc(-c3ccc4ccccc4c3)n2)nc1 returned NCOA1 inh 30, LRH-1 inv ag 20, SRC3 inh 56 and Gli-Sufu antag 62*.
`COc1ccc(OC)c(-c2nnc3n2N=C(c2ccc(OC(F)F)c(OCC4CC4)c2)CS3)c1` gave NCOA1 inh 5, NR2F2 inh -10, LRH-1 inv ag 14, SRC3 inh 1, SRC2 inh 11 and Gli-Sufu antag 6.
For CN(c1ncnc(N)c1[N+](=O)[O-])C1CCCCC1 the results were NCOA1 inh 71*, NR2F2 inh 27, LRH-1 inv ag 51, SRC3 inh 63*, SRC2 inh 57* and Gli-Sufu antag -15.
`COc1ccc2c(c1)CN1C(=O)N(Cc3ccccc3)S(=O)(=O)CC21` (stereo not drawn) gave NR2F2 inh -13 and SRC2 inh 17.
For C#CCN(C[C@@H]1[C@@H](OC(=O)NC2CCCC2)[C@@H](OC(=O)NC2CCCC2)Cn2c(=O)ccc(=O)n21)S(=O)(=O)c1ccc(C)cc1 the results were NCOA1 inh -6, NR2F2 inh 34, LRH-1 inv ag 26, SRC3 inh -30 and SRC2 inh -30.
For CN(C)c1cccc2c(S(=O)(=O)NCC3CCN(C(=O)C(=O)c4cccs4)CC3)cccc12 the results were NR2F2 inh 23 and SRC2 inh 11.
Screening CCN(CC)CCn1nc2c3c(cccc3c1=O)-c1ccccc1-2 returned NCOA1 inh 73*, NR2F2 inh -66, LRH-1 inv ag 77*, SRC3 inh -52, SRC2 inh -198 and Gli-Sufu antag 47.
